Screening results (PubChem)
HT1080-NT tox: qHTS for induction of synthetic lethality in tumor cells producing 2HG: qHTS for the HT-1080-NT fibrosarcoma cell line | HT-1080-NT fibrosarcoma viability, CellTiter-Glo ATP luminescence, 48 h | Potency, µM (titrated, usually from 46.1 µM), inactives show at the highest dose activity, negative = less viability, actives largely listed as cytotoxic | 1.6% of 360,000 active;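 further: NT is the 2HG producing partner of a matched IDH1 knockdown line; 0% = DMSO-treated cells and -100% = media-only wells without cells; nearly all actives have a fitted effect of over 55% in size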
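Fibrosarcoma NT cells, 750 per well in 5% FBS RPMI, were exposed to compound for 48 hours. Viability: CellTiter-Glo luminescence.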
KB-3-1 cytotox: qHTS assay for MDR1-selective chemotherapeutics: Primary screen using the parental adenocarcinoma cell KB-3-1; Potency, µM (titrated, usually from 46.1 µM), actives largely listed as cytotoxic; KB-3-1 viability, CellTiter-Glo ATP luminescence, 72 h; AID 1347075, 2019; 1.4% of 400,000 active; further: nearly all actives have a fitted effect of over 60% in size
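Cells are dispensed, compounds pinned in, plates held at 37 °C for 72 h, then CellTiter-Glo is added and luminescence read after 10 minutes. Cell line: parental KB-3-1 in phenol-red-free DMEM, 10% FBS.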
KB-V1 cytotox: qHTS assay for MDR1-selective chemotherapeutics: Primary screen using the drug-selected MDR subline cells KB-V1; Potency, µM (top dose mostly 46.1 µM), hits mostly cytotoxic; KB-V1 MDR cells viability, CellTiter-Glo, 72 h; 3.4% of 400,000 active; further: nearly all actives have a fitted effect of over 60% in size
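Potencies derive from concentration-effect curves fitted to normalized luminescence (CellTiter-Glo) of KB-V1 cells treated for 72 h at 37 degrees C in phenol-red-free DMEM containing 10% FBS.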
TDP1 cell CPT: qHTS for Inhibitors of human tyrosyl-DNA phosphodiesterase 1 (TDP1): qHTS in cells in presence of CPT. chicken DT40 Tdp1-/-;hTDP1 cells + 20 nM CPT, ATP luminescence, 48 h. Potency, µM (top dose mostly 46.2 µM), inactives show at the top dose activity change, negative = growth inhibition, actives largely listed as inhibitors. 12% of 420,000 active. AID 686979, 2013; further: nearly all actives have a fitted effect of over 55% in size
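Chicken DT40 Tdp1-/- cells stably complemented with human TDP1 were seeded at 400 cells/well in medium containing 20 nM camptothecin, exposed to pin-transferred compounds, and grown at 37 °C for at least 48 hr. Viability was read as ATP luminescence.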
HT1080 IDH1KD tx: qHTS for induction of synthetic lethality in tumor cells producing 2HG: qHTS for the HT-1080-IDH1KD cell line; HT-1080 IDH1 knockdown viability, ATP luminescence, 48 h; Potency, µM (titrated, usually from 46.1 µM), for the others: top-dose activity, negative = toxicity, most hits filed as cytotoxic; 2% of 360,000 active; AID 686971, 2013;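 further: 0% = DMSO wells and -100% = cell-free medium wells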
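Luminescent ATP read-out (CellTiter-Glo, 10 min at room temperature) after 48 h compound exposure at 37 °C gave viability of IDH1-knockdown HT-1080 cells. Activity was normalised to DMSO and cell-free wells, then fitted as concentration-response curves.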
TDP1 cell noCPT: qHTS for Inhibitors of human tyrosyl-DNA phosphodiesterase 1 (TDP1): qHTS in cells in absence of CPT | 15% of 420,000 active | Potency, µM (titrated, usually from 46.2 µM), for inactives: at the top dose activity change, negative = growth inhibition, actives largely listed as inhibitors | AID 686978, 2013 | DT40 Tdp1-/- hTDP1 cells, no CPT, ATP luminescence, 48 h; further: nearly all actives have a fitted effect of over 55% in size
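No-CPT arm: Tdp1-/-;hTDP1 DT40 cells (400/well) plus compounds, incubated ≥48 hr at 37 °C. Readout CellTiter-Glo luminescence.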
An asterisk follows results filed as active; i = inactive; u = inconclusive; x = no result given; [ ] = another dose, or the depositor's remark. Most compounds without a hit are left out; they make up all but 19% or so of the library. The call rests on the fitted dose curve; in most records, active means well fitted curve in the direction sought with a large enough effect; inconclusive means small, poorly fitted or top-dose-only effect, or another doubt; inactive means no such curve, though single readings can be large; an effect the other way counts as inactive or inconclusive. Unless noted, on the % scale 0 is the no-effect control and ±100 the full control effect; potency means the concentration at half of the fitted maximal effect.

SMILES	HT1080-NT tox	KB-3-1 cytotox	KB-V1 cytotox	TDP1 cell CPT	HT1080 IDH1KD tx	TDP1 cell noCPT
FC(F)(F)c1nc2ccccc2nc1N/N=C\c1ccccc1	-14%	u	u	21µM*	-14%	18µM*
COc1cc(/C=N/N=C2/C(=O)Nc3ccccc32)ccc1O	-24%	i	i	-21%	-25%	-30%
CC(C)C1/C(=N/O)CC(c2ccccc2)NC1c1ccccc1 (stereo not drawn)	u	i	u	16µM*	u	21µM*
COc1ccccc1NC(=O)CCNS(=O)(=O)c1ccc2c(c1)CCN2C(=O)C1CC1	x	i	i	u	x	u
CCOC(=O)C1(CCC(C)C)CC(CSc2nc3ccccc3[nH]2)OC1=O (stereo not drawn)	-2%	i	u	12µM*	2%	18µM*
Cc1ccc(-n2nc(C(=O)N3CCCCC3C)c(=O)n(C)c2=O)cc1 (stereo not drawn)	x	i	i	-14%	x	-7%
CCC(=O)NC(c1ccco1)c1cc(Br)c2cccnc2c1O (stereo not drawn)	x	i	i	x	x	x
C/C(=N\NC(=O)c1ccccc1F)c1cccc(NC(=O)c2ccc(C)cc2)c1	0%	x	x	u	-4%	16µM*
COc1ccccc1NS(=O)(=O)c1cc(NC(=O)Nc2ccc(Cl)cc2Cl)ccc1N1CCCCC1	6%	u	10µM*	u	-19%	u
Cc1cc2nc(-c3ccc(OCc4ccccc4F)cc3)cc(C(F)(F)F)n2n1	x	i	u	u	x	u
CN(CC(=O)Nc1ccc(S(=O)(=O)N2CCCC2)cc1)Cc1c(F)cccc1Cl	-9%	u	7.3µM*	15µM*	1%	16µM*
Cc1cccc(NCc2nc3ccccc3n2C)c1	-1%	i	u	-7%	4%	-6%
CCC(C)N(C(=O)Cn1nnc(-c2ccc(Cl)cc2)n1)C1CCS(=O)(=O)C1 (stereo not drawn)	-5%	i	i	-16%	-3%	5%
COc1ccc(CCNC(=O)CN2CCN(c3cccc(Cl)c3)CC2)cc1OC	-25%	i	u	21µM*	-25%	21µM*
Cc1ccc(-n2ncc3c(=O)n(CC(=O)N4CCCc5ccccc54)cnc32)cc1C	-1%	i	18µM*	u	-10%	16µM*
CCOC(=O)c1sc(NC(=O)CSc2nc(C)cc(-c3ccccc3)n2)c(C#N)c1C	18%	i	i	1%	-7%	-14%
Cc1cc(C)cc(N2C(=O)CSC23C(=O)N(Cc2c(F)cccc2Cl)c2ccccc23)c1 (stereo not drawn)	x	u	u	16µM*	x	16µM*
O=C(c1ccccc1)N(c1ccccc1)c1ccccc1O	7%	u	u	15µM*	-2%	16µM*
COc1cc(C(=O)N2CCC(c3nc4ccccc4o3)CC2)cc(OC)c1OC	x	x	x	u	x	-14%
COc1ccc(S(=O)(=O)NCCc2sc(C)nc2C)cc1F	x	u	16µM*	x	x	x
Cc1cccc(C)c1Nc1c(-c2ccsc2)nc2ncccn12	-13%	i	12µM*	15µM*	u	u
CCOc1ccc(S(=O)(=O)N2CCCCC2)c2ccccc12	-11%	i	i	18µM*	21µM*	21µM*
N/C(=N\c1nc2ccccc2o1)NC(=O)c1ccccc1NC(=O)c1ccccc1	u	i	i	5.2µM*	u	3.7µM*
O=C(Oc1cccc([N+](=O)[O-])c1)c1cc(-c2ccccc2)nc2ccccc12	u	i	i	-25%	u	-15%
O=C(CSc1nc2ccccc2n1S(=O)(=O)c1ccccc1)N1CCCC1	1%	i	i	0%	16%	-2%
SMILES	HT1080-NT tox	KB-3-1 cytotox	KB-V1 cytotox	TDP1 cell CPT	HT1080 IDH1KD tx	TDP1 cell noCPT
O=C(NN1C(=O)c2ccccc2NC1c1ccccn1)c1ccc([N+](=O)[O-])cc1 (stereo not drawn)	-2%	i	i	5%	-10%	-11%
CC1(C(=O)NC2CCCCC2)CCC(=O)N1CCOc1ccccc1 (stereo not drawn)	23%	i	i	-1%	4%	-31%
CCOc1ccc2c(c1)-c1c(ssc1=S)C(C)(C)N2C(=O)CSC1=NCCS1	-2%	i	8.2µM*	u	-11%	12µM*
COc1ccc(N2CCN(CCCNC(=O)C3COc4ccc(OC)cc4C3)CC2)cc1 (stereo not drawn)	x	i	i	15µM*	x	21µM*
CCc1cccc(NS(=O)(=O)c2ccc3c(c2)N(CC(=O)OC)C(=O)CS3)c1	x	x	x	18µM*	x	u
COC(=O)c1sc2ccccc2c1-n1cccc1C(=O)C(=O)Nc1ccc(C)cc1	-6%	u	9.2µM*	u	-6%[9.24 µM]	u
CC1=C(C(=O)Nc2c(C)cc(C)cc2C)C2(CCN(C(C)C)CC2)OC1=O	x	i	i	-21%	x	1%
